Measurements reported in PubChem BioAssay (NCATS).
Inconclusive results are not listed. Entries that show only a call come without a potency. Active and inactive are the calls of the source. Unless noted, the call rests on the fitted dose curve; in most records, active means well fitted curve in the direction sought with a large enough effect; inconclusive means small, poorly fitted or top-dose-only effect, or another doubt; inactive means no such curve, though single readings can be large; an effect the other way counts as inactive or inconclusive.

What was measured:
[1] = Cell Viability - BJ (AID 421; calls by dose curve;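 further: potency means the concentration at half of the fitted maximal effect; cells exposed to compound for 40 hours at 37 °C before readout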); conditions: BJ fibroblast viability, qHTS
In short: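 Quantitative HTS: ATP depletion in BJ cells after 40 hr compound exposure in complete culture medium, detected with CellTiter-Glo; AC50 from standard Hill fits.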

[2] = Cell Viability - Jurkat (AID 426;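 active means dose-dependent loss of cell ATP signal giving a full or clear fitted curve, ranked by lower potency value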; further: potency means the concentration at half of the fitted maximal effect); conditions: qHTS
In short: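 Seed 5000 Jurkat E6-1 cells/well; add compound; incubate 40 hr at 37 °C; add CellTiter-Glo; wait 20 min at room temperature; read luminescence. Fit concentration-response with Hill equation for AC50.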

[3] = Cell Viability - Hek293 (AID 427;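 active means compounds whose dose-response curve shows a full or clear partial loss of cell viability, called from curve shape rather than a numeric limit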;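 further: potency means the concentration at half of the fitted maximal effect; cells exposed to compound for 40 hours at 37 °C before reading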); conditions: qHTS
In short: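 AC50 values derive from Hill-modelled concentration-response of ATP-based luminescence, normalized between DMSO-only and 100 uM tamoxifen controls. Cells were exposed in complete culture medium for 40 hr at 37 °C before detection.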

[4] = Cell Viability - HepG2 (AID 433; calls by dose curve;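 further: potency means the concentration at half of the fitted maximal effect; potency for ATP loss meaning cytotoxicity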); conditions: qHTS
In short: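 HepG2 cells, 1500 per well, treated 40 hr at 37 °C in complete medium; viability from intracellular ATP by CellTiter-Glo luminescence. Normalized to DMSO and 100 uM tamoxifen; AC50 from Hill fit of qHTS concentration-response.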

[5] = Cell Viability - MRC5 (AID 434; calls by dose curve;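 further: potency means the concentration at half of the fitted maximal effect; potency reflects cytotoxicity seen as loss of intracellular ATP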); conditions: MRC5 lung fibroblast viability, qHTS
In short: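 qHTS cytotoxicity in human lung fibroblast MRC5 cells; 40 hr treatment, 37 °C; cellular ATP by luciferase luminescence; DMSO = 0%, 100 uM tamoxifen = 100% inhibition; Hill-fit AC50.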

[6] = Cell Viability - N2a (AID 540); conditions: N2a mouse neuroblastoma cell viability; at 92.2 µM (top of the series); further: nearly all actives have a fitted effect of over 45% in size
In short: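 First, 1500 N2a cells per well incubate 5 hr at 37 °C; next, compounds are added and incubated 40 hr at 37 °C; finally CellTiter-Glo is added and luminescence read after 20 min, with AC50 derived by Hill modeling.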

[7] = Cell Viability - NIH 3T3 (AID 541); conditions: NIH 3T3 cell viability, qHTS; at 92.2 µM (top of the series); further: nearly all actives have a fitted effect of over 25% in size
In short: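 AC50 values reflect concentration-dependent loss of intracellular ATP in NIH 3T3 cells after 40 hr treatment in complete culture medium, quantified by luciferase-based luminescence.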

[8] = Cell Viability - H-4-II-E (AID 543); further: nearly all actives have a fitted effect of over 35% in size
In short: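 Here, cytotoxicity is measured in the rat hepatoma line H-4-II-E as loss of intracellular ATP after 40 hr compound treatment, detected by luciferase luminescence.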

[9] = Cell Viability - SH-SY5Y (AID 544); further: nearly all actives have a fitted effect of over 55% in size
In short: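 Cytotoxicity is scored as a concentration-dependent fall in intracellular ATP in human SH-SY5Y cells treated 40 hr in complete culture medium. Potency is expressed as AC50 from a Hill equation fit.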

[10] = Cell Viability - Renal Proximal Tubule (AID 545); further: nearly all actives have a fitted effect of over 40% in size
In short: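 Rat renal proximal tubule primary cells, 1000/well, exposed to compounds for 40 hr at 37 °C in complete medium; cellular ATP read by CellTiter-Glo luminescence. AC50 from concentration-response fitted with standard Hill equation.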

[11] = Cell Viability - Mesenchymal (AID 546);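 further: cells exposed to compound for 40 hours before reading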
In short: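 AC50 values reflect the drop in intracellular ATP in a human kidney mesenchymal line derived from normal glomeruli. Treatment lasts 40 hr at 37 °C in complete medium, and the signal comes from CellTiter-Glo luminescence.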

[12] = Cellular Toxicity (caspase-3) HepG2 (AID 654);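 further: cells exposed to compound for 16 hours before reading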
In short: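 qHTS, HepG2, 1500 cells/well, complete medium; cpd 16 h 37 °C; Caspase-Glo 3/7, 20 min RT; lum. Norm: DMSO vs 100 uM tamoxifen; AC50 Hill fit.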

[13] = Cellular Toxicity (caspase-3) Jurkat (AID 655);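 further: cells exposed to compound for 16 h at 37 °C before reading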
In short: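 Jurkat cells (5000/well) in complete medium exposed 16 h at 37 C; caspase-3/7 activity read by Caspase-Glo luminescence after 20 min at room temperature. Normalized to DMSO and 100 uM tamoxifen; AC50 from Hill fits.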

[14] = Cellular Toxicity (caspase-3) HUV-EC-C (AID 656)
In short: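 HUV-EC-C cells (1000/well) in complete medium, compound-treated 16 h at 37 °C; caspase-3/7 activity read by Caspase-Glo 3/7 luminescence. Normalized to DMSO (basal) and 100 uM tamoxifen (100%); AC50 from Hill-equation concentration-response fits.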

[15] = Cellular Toxicity (caspase-3) SHSY5Y (AID 657)
In short: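 SH-SY5Y human neuroblastoma cells, 1500/well, exposed to compound for 16 hours at 37 °C in complete medium. Caspase-3/7 activity read by Caspase-Glo luminescence after 1 hr at room temperature, normalized to DMSO and 10 uM staurosporine; AC50 from Hill fit.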

[16] = Cellular Toxicity (caspase-3) BJ (AID 658)
In short: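 Readout: Caspase-Glo 3/7 luminescence increase in BJ cells after 16 hr treatment at 37 °C. Staurosporine and tamoxifen served as positive controls; AC50 values came from Hill modelling of data normalized to DMSO and 10 uM staurosporine.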

[17] = Cellular Toxicity (caspase-3) MRC-5 (AID 659)
In short: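 Concentration-dependent caspase 3/7 activation is measured in human normal lung fibroblasts (MRC-5) following 16-hour treatment. AC50 values come from standard Hill-equation modeling of luminescence normalized to DMSO and 10 uM staurosporine.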

[18] = Cellular Toxicity (caspase-3) Mesangial (AID 660);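 further: cells exposed to compound for 16 h before the caspase read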
In short: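 Concentration-response qHTS: compound-induced rise in caspase 3/7 luminescence in human mesangial cells after 16 h, normalized to DMSO and 100 uM tamoxifen controls.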

[19] = Cellular Toxicity (caspase-3) SK-N-SH (AID 661)
In short: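 Caspase 3/7 activation is measured as a luminescence increase from aminoluciferin released by substrate cleavage in SK-N-SH cells after 16 hr compound treatment; values are AC50 from concentration-response curves.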

[20] = Cellular Toxicity (caspase-3) H-4-II-E (AID 663)
In short: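 Apoptosis induction is scored as increased luminescence from caspase 3/7 substrate cleavage in rat hepatoma H-4-II-E cells exposed to compound for 16 hr. Activity is scaled between DMSO and 100 uM tamoxifen.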

[21] = Cellular Toxicity (caspase-3) Hek293 (AID 664);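 further: cells exposed to compound for 16 h at 37 °C before readout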
In short: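 Activation of caspase-3/7 is measured as increased luminescence from cleaved peptide-aminoluciferin substrate in HEK293 cells treated 16 hours at 37 °C. AC50 values come from Hill-equation fits of concentration-response data.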

[22] = Cellular Toxicity (caspase-3) N2a (AID 665);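 further: compound exposure lasted 16 h at 37 °C before readout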
In short: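 Plated mouse neuroblastoma N2a cells received titrated compounds for 16 h in complete medium. Caspase activity was then detected with a peptide-aminoluciferin luminescent reagent.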

[23] = Cellular Toxicity (caspase-3) NIH 3T3 (AID 666);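 further: caspase signal read after 16 h compound exposure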
In short: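 Concentration-response qHTS in NIH 3T3 mouse fibroblasts scores caspase-3/7 activation as rising luminescence after 16 hr compound exposure. Signals are scaled between DMSO-only and 100 uM tamoxifen.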

[24] = Cellular Toxicity (caspase-3) Renal Proximal Tubule (AID 667);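 further: cells exposed to compound for 16 hours at 37 °C before detection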
In short: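 Freshly isolated primary rat kidney proximal tubule cells, 1000/well, treated 16 hr at 37 °C, then Caspase-Glo 3/7 luminescence after 1 hr. Normalized to DMSO and 10 uM staurosporine; AC50 from Hill fit.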

[25] = target: Cytochrome P450 3A4 (Homo sapiens) (UniProt P08684); test: qHTS Assay for Inhibitors and Substrates of Cytochrome P450 3A4 (AID 884); further: nearly all actives have a fitted effect of over 50% in size
In short: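 20 nM human CYP3A4 with 25 uM Luciferin-PPXE (at KM) in 200 mM KPO4, preincubated 10 min with compound; NADPH regeneration started a 60 min RT reaction. Luciferin detected by luminescence, normalized to 57 uM ketoconazole as full inhibition.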

[26] = Cell Viability - LYMP2-001 (AID 921); further: nearly all actives have a fitted effect of over 70% in size
In short: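 Human lymphoblastoid LYMP2-001 cells, 2500 per well, in complete medium, treated 24 h at 37 C. Viability from cellular ATP by CellTiter-Glo luminescence; AC50 from Hill-equation fits of qHTS concentration-response.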

[27] = MultiTox-Fluor Cytotoxicity Assay - LYMP1-001 - Dead Cells (AID 946)
In short: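 In this qHTS, 15 uM tetraoctylammonium bromide defined 100% and DMSO defined basal activity. Lymphoblastoid cells (LYMP1-001, 2500 per well) received compound for 16 hr at 37 C before a fluorogenic dead-cell substrate readout at 485/520 nm.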

[28] = MultiTox-Fluor Cytotoxicity Assay - LYMP1-001 - Live Cells (AID 947)
[29] = Cell Viability - LYMP1-002 - Assay at 16 hr (AID 948)
In short: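 LYMP1-002 human lymphoblastoid cells, 2500/well, were treated with compounds for 16 hr at 37 C in complete medium. Viability was read as intracellular ATP by CellTiter-Glo luminescence, and AC50 was derived from a Hill fit to concentration-response data.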

[30] = MultiTox-Fluor Cytotoxicity Assay - LYMP1-002 - Live Cells (AID 955)
In short: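 Cytotoxicity in the human lymphoblastoid line LYMP1-002 is measured as loss of live-cell protease activity after 16 h treatment in complete culture medium. AC50 is derived from Hill-equation fits of qHTS concentration-response data.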

[31] = MultiTox-Fluor Cytotoxicity Assay - LYMP1-002 - Dead Cells (AID 960); further: nearly all actives have a fitted effect of over 60% in size
In short: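 Acute cytotoxicity in a human lymphoblastoid line is scored as rising dead-cell protease signal after 16 hr exposure at 37 C, measured fluorometrically (485/520).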

[32] = MultiTox-Fluor Cytotoxicity Assay - LYMP1-003 - Live Cells (AID 962);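 further: cytotoxic hits lower the live-cell protease signal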
In short: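 Cells plated at 2500 per well and incubated 5 hr; compounds added and incubated 16 hr at 37 C; MultiTox-Fluor reagent added for 60 min at room temperature; fluorescence of liberated AFC measured at 405/510 nm.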

[33] = Cell Viability - LYMP1-003 - Assay at 24 hr (AID 963)
In short: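 Acute toxicity in LYMP1-003 lymphoblastoid cells: 24 hr compound treatment at 37 C, ATP measured with CellTiter-Glo after 30 min at room temperature. AC50 derived by fitting the Hill equation to qHTS titrations.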

[34] = Cell Viability - LYMP1-003 - Assay at 40 hr (AID 964); further: nearly all actives have a fitted effect of over 60% in size
In short: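 This qHTS cytotoxicity screen treats human lymphoblastoid cells (LYMP1-003) with compounds for 40 hr and quantifies cellular ATP via luciferase luminescence.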

[35] = Cell Viability - LYMP2-003 (AID 965);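 further: cells exposed to compounds for 24 h before reading; nearly all actives have a fitted effect of over 50% in size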
In short: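 Human lymphoblastoid LYMP2-003 cells, 2500/well, exposed to compounds for 24 h at 37 C in complete medium. Viability read as intracellular ATP by CellTiter-Glo luminescence; AC50 from Hill-equation fits of qHTS concentration-response data.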

[36] = Cell Viability - LYMP2-004 (AID 966); further: nearly all actives have a fitted effect of over 65% in size
In short: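 Acute toxicity is scored as a concentration-dependent drop in intracellular ATP, quantified by luciferase luminescence, in human lymphoblastoid cells exposed to compound for 24 hr. AC50 derives from Hill-equation modelling.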

[37] = Cell Viability - LYMP2-005 (AID 967)
In short: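 Human lymphoblastoid LYMP2-005 cells, 2,500 per well in complete medium, rested 5 h at 37C then compound-treated 24 h at 37C. Intracellular ATP read by CellTiter-Glo luminescence after 30 min at room temperature; AC50 from Hill-equation fits of concentration-response data.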

[38] = Cell Viability - LYMP2-009 (AID 968); further: nearly all actives have a fitted effect of over 55% in size
[39] = Cell Viability - LYMP2-011 (AID 969); further: nearly all actives have a fitted effect of over 60% in size
In short: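 Acute toxicity is scored as a concentration-dependent drop in intracellular ATP of a human lymphoblastoid line after 24 hr treatment. Values are AC50s modeled with the Hill equation.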

[40] = Cell Viability - LYMP2-013 (AID 970); further: nearly all actives have a fitted effect of over 55% in size
In short: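 Acute toxicity was measured in human lymphoblastoid cells (2500/well) exposed to compound titrations for 24 hr, with ATP luminescence (CellTiter-Glo) as read-out and AC50 fitted by Hill equation.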

[41] = Cell Viability - LYMP2-015 (AID 971); further: nearly all actives have a fitted effect of over 55% in size
In short: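 Acute toxicity was scored as a concentration-dependent drop in intracellular ATP in lymphoblastoid cells after 24 hr compound exposure in complete medium. Detection used CellTiter-Glo luciferase luminescence.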

[42] = Cell Viability - LYMP2-017 (AID 972); further: nearly all actives have a fitted effect of over 55% in size
In short: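 Steps: plate 2500 lymphoblastoid cells per well; incubate 5 hr at 37 C; add compound across a concentration series and incubate 24 hr at 37 C; add CellTiter-Glo and read luminescence after 30 min at room temperature; fit Hill curves for AC50.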

[43] = Cell Viability - LYMP2-021 (AID 974)
In short: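 Concentration-response cytotoxicity in a human lymphoblastoid line: 24 hr treatment at 37 C in complete culture medium, tetraoctylammonium bromide as positive control, luminescent ATP quantitation as viability measure.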

Cytochrome P450 3A4 (Homo sapiens), sequence (P08684 whole entry, looked up): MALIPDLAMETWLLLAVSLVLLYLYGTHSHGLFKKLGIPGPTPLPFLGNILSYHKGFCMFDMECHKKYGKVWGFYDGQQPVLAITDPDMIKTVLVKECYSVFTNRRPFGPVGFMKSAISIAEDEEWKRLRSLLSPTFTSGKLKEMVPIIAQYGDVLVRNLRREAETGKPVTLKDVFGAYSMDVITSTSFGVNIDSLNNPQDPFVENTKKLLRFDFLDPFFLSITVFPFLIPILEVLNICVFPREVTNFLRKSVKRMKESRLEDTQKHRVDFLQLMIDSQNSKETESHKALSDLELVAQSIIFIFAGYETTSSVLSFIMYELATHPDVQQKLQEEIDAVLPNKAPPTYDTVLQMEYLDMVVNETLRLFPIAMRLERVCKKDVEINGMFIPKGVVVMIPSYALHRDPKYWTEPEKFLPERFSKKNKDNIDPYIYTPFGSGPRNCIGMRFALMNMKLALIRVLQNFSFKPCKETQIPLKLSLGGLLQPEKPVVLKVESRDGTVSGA

## CC(=O)/C=C/c1ccccc1
[1]
  Potency: > 92 µM (inactive)
[2]
  Potency: > 92 µM (inactive)
[3]
  Potency: > 92 µM (inactive)
[4]
  Potency: > 92 µM (inactive)
[5]
  Potency: > 92 µM (inactive)
[6]
  activity change, negative = cytotoxicity: -5.72% (inactive)
[7]
  activity change, negative = cytotoxicity: -123% (active)
[8]
  outcome: inactive
[9]
  outcome: inactive
[10]
  outcome: inactive
[11]
  outcome: inactive
[12]
  outcome: inactive
[13]
  outcome: inactive
[14]
  outcome: inactive
[15]
  outcome: inactive
[16]
  outcome: inactive
[17]
  outcome: inactive
[18]
  outcome: inactive
[19]
  outcome: inactive
[20]
  outcome: inactive
[21]
  outcome: inactive
[22]
  outcome: inactive
[23]
  outcome: inactive
[24]
  outcome: inactive
[25]
  Potency: inactive
[26]
  outcome: inactive
[27]
  Potency: inactive
[28]
  outcome: inactive
[29]
  outcome: inactive
[30]
  outcome: inactive
[31]
  Potency: inactive
[32]
  outcome: inactive
[33]
  outcome: inactive
[34]
  Potency: inactive
[35]
  outcome: inactive
[36]
  outcome: inactive
[37]
  outcome: inactive
[38]
  outcome: inactive
[39]
  outcome: inactive
[40]
  outcome: inactive
[41]
  outcome: inactive
[42]
  outcome: inactive
[43]
  outcome: inactive
